Bioassay records as filed in PubChem.
A selection: hits, their analogues and other compounds. The true share with any hit is near 8.9%.
ALDH1A1 block: qHTS Assay for Inhibitors of Aldehyde Dehydrogenase 1 (ALDH1A1) | AID 1030, 2008 | Potency, µM (titrated, usually from 75.3 µM), inactives show top-dose activity, negative = inhibition, most hits filed as inhibitors | Purified ALDH1A1, NADH fluorescence, propionaldehyde substrate | actives 7.3% (n = 220,000); active means well fitted inhibition curve with a large enough effect, not every such curve was filed as active; inconclusive means small, poorly fitted or top-dose-only effect, or another doubt; inactive means no such curve, though single readings can be large or run the other way;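 further: potency means the concentration at half of the fitted maximal effect; plate controls were no enzyme wells and a reference inhibitor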
Target sequence (P00352 whole entry, looked up): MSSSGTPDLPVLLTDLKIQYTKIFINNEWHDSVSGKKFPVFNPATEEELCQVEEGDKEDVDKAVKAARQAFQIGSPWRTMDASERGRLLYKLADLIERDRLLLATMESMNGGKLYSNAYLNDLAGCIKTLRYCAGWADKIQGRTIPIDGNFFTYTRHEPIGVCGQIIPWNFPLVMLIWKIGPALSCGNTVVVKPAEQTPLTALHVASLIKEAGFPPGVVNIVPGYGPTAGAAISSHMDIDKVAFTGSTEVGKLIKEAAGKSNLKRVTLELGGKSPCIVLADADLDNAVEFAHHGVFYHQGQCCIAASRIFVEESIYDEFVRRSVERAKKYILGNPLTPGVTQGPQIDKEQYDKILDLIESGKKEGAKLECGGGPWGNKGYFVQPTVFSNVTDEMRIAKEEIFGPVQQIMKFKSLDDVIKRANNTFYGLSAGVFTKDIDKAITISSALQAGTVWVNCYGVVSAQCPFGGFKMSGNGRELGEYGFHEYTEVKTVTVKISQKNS
NPSR antag: qHTS Assay for Antagonists of the Neuropeptide S Receptor: cAMP Signal Transduction; AID 1461, 2008; Q6W5P4; Potency, µM (titrated, usually from 38.3 µM), for the others: at the top dose activity change, negative = inhibition, actives largely listed as inhibitors; CHO-NPSR cells, cAMP TR-FRET, antagonist mode; actives 1% (n = 220,000); further: potency means the concentration at half of the fitted maximal effect; nearly all actives have a fitted effect of over 50% in size
HPGD inh: qHTS Assay for Inhibitors of HPGD (15-Hydroxyprostaglandin Dehydrogenase). 15-hydroxyprostaglandin dehydrogenase [NAD(+)] (Homo sapiens), P15428. purified HPGD, NADH fluorescence kinetic, PGE2 substrate. Potency, µM, for inactives: top-dose activity change, negative = inhibition, hits mostly inhibitors. actives 4.3% (n = 150,000). AID 894, 2007; active means well fitted inhibition curve with a large enough effect, not every such curve was filed as active; inconclusive means small, poorly fitted or top-dose-only effect, or another doubt; inactive means no such curve, though single readings can be large or run the other way; further: potency means the concentration at half of the fitted maximal effect
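20 nM HPGD preincubated 15 min at room temperature with compound in 50 mM Tris-HCl pH 8, 0.01% Tween 20. Started with 1 mM NAD+ and 30 uM prostaglandin E2; NADH fluorescence (360/450 nm) read 5 times over 30-s intervals, last minus first.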
12-hLO inh: qHTS Assay for Inhibitors of 12-hLO (12-human lipoxygenase); Polyunsaturated fatty acid lipoxygenase ALOX12 (Homo sapiens), P18054; purified 12-hLO, xylenol orange hydroperoxide absorbance; actives 0.12% (n = 150,000); AID 1452, 2008; Potency, µM (doses to about 57.1 µM), for the others: at the highest dose activity change, negative = inhibition, most hits filed as inhibitors; further: potency means the concentration at half of the fitted maximal effect; nearly all actives have a fitted effect of over 55% in size
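Hydroperoxide output read as Fe(III)-xylenol orange absorbance, 573-to-405 nm ratio, after 30 min reaction with 40 uM arachidonic acid. Enzyme: 150 nM purified human 12hLO, 15 min compound preincubation; 25 mM Hepes pH 7.0, room temperature.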
IMPase cell inh: qHTS Assay for Identifying the Cell-Membrane Permeable IMPase Inhibitors. Inositol monophosphatase 1 (Rattus norvegicus), P97697. CHO-M1 cells, IP1 accumulation, HTRF TR-FRET ratio. inhibition (IP1 accumulation), % at 46.1 µM. 120,000 tested, under 10 active; active means well fitted curve in the direction sought with a large enough effect in the signal ratio, not every such curve was filed as active; inconclusive means small, poorly fitted or top-dose-only effect, or a change in a side signal; inactive means no such curve, though single readings can be large or run the other way; the % refers to the signal ratio;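 further: cells stimulated with carbachol in lithium chloride buffer; plate controls were DMSO basal wells for no effect and reference inhibitor wells for full effect; higher means more IMPase inhibition seen as more IP1 and lower FRET ratio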
Target sequence (P97697 whole entry, looked up): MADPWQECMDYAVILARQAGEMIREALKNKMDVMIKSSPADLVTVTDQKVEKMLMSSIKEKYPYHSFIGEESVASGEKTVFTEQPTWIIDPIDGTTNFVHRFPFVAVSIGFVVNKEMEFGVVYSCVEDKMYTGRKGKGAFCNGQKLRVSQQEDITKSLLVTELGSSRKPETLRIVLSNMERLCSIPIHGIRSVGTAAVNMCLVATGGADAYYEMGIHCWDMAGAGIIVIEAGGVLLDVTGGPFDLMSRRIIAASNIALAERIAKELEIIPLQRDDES
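Elevated IP1 in lysates lowers TR-FRET signal (665/620 ratio and 620 channel reported). Cells were CHO-M1, given carbachol (50 uM as added) plus 50mM LiCl, pH 7.4, 30 min, 37C; compounds titrated up to 46 uM; AC50 by Hill equation.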
IMPase Li inh: qHTS Assay for Identifying the Cell-Membrane Permeable IMPase Inhibitors: Potentiation with Lithium; CHO-M1 cells, IP1 TR-FRET (IP-One), carbachol + lithium; Potency, µM (top dose mostly 59.4 µM), for inactives: top-dose activity, negative = IMPase inhibition, usual class: inhibitors; actives 0.35% (n = 210,000);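 further: IP1 builds up when IMPase is blocked and the TR-FRET signal falls; potency means the concentration at half of the fitted maximal effect; plate controls were basal vehicle for no effect and high inhibitor control for full effect; nearly all actives have a fitted effect of over 50% in size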
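CHO cells stably expressing M1 receptor (2000/well) were cultured 16–30 h, then exposed to compounds with a small lithium addition for 30 min at 37C. IP1 was measured by TR-FRET competition; AC50 from Hill fits.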
The depositor's hits bear a star; ? = inconclusive; · = no result given; [ ] = another dose, or the depositor's remark. Unless noted, the call rests on the fitted dose curve; in most records, active means well fitted curve in the direction sought with a large enough effect; inconclusive means small, poorly fitted or top-dose-only effect, or another doubt; inactive means no such curve, though single readings can be large; an effect the other way counts as inactive or inconclusive. Unless noted, on the % scale 0 is the no-effect control and ±100 the full control effect.

SMILES	ALDH1A1 block	NPSR antag	HPGD inh	12-hLO inh	IMPase cell inh	IMPase Li inh
COc1ccc(S(=O)(=O)N(C)c2ccc(C(=O)NCCC(C)C)cc2)cc1	-16%	-19%[46.1 µM]	2µM*	-18%	-4	22%[38.3 µM]
Cc1cc(C(=O)Nc2c[nH]c(=O)[nH]c2=O)ccc1[N+](=O)[O-]	?	13%	·	·	·	-1%
O=c1[nH]c(=S)c2ncn(-c3ccccc3)c2[nH]1	25µM*	5%	·	·	·	·
CC(=O)c1cccc(NC(=O)CCS(=O)(=O)c2cccc3nsnc23)c1	22µM*	-9%[46.1 µM]	28µM*	-4%	-5	22%[38.3 µM]
CCN(CC)S(=O)(=O)c1ccc(N2CCOCC2)c(NC(=O)c2cc([N+](=O)[O-])ccc2Cl)c1	?	-21%	·	·	·	4%
CN1CCCCCC1=Nc1ccccc1C#N	-14%	12%[46.1 µM]	-7%	-8%	13	18%[38.3 µM]
CCCNC(=O)c1ccc(C2SCC(=O)N2CCc2ccccc2)cc1 (stereo not drawn)	-8%	-9%	13µM*	-2%	·	1%
c1ccc(N/N=C(\Cc2ncc[nH]2)c2ccccc2)cc1	7.1µM*	35%	·	·	·	-15%
CCOC(=O)C1=C(C)N=c2s/c(=C\c3ccc(OCC(=O)O)cc3)c(=O)n2C1c1ccc(OC(C)C)cc1 (stereo not drawn)	8%	-58%	4.5µM*	-6%	·	7%
CCOCCc1c(O)nc(SCC)[nH]c1=O	·	6%	·	·	·	·
CC(=O)c1ccc(OCCCC(=O)n2nnc3ccccc32)cc1	10%	-6%[46.1 µM]	20µM*	2%	0	-8%[38.3 µM]
O=C1C2C3C=CC(c4ccccc4)(C2C(=O)N1c1cccc(Cl)c1)C1C(=O)N(c2cccc(Cl)c2)C(=O)C31 (stereo not drawn)	?	-48%	-17%	-1%	2	-1%
Cc1cccc(C(=O)Nc2sc(-c3ccccc3)cc2C(=O)O)c1	·	13µM*	·	·	·	·
O=C(O)c1ccc(S(=O)(=O)Nc2ccc(F)c(Cl)c2)cc1	7%	6%[46.1 µM]	2%	-1%	-21	8%[38.3 µM]
COC(=O)CC1c2cc(OC)c(OC)cc2CC(=O)c2cc(OC)c(OC)cc21 (stereo not drawn)	-10%	6%	-21%	0%	·	-7%
CCOc1ccc(CCNC(=O)c2ccc(Nc3nc4ccccc4n4nnnc34)cc2)cc1OCC	·	·	·	·	7	·
COC(=O)/C=c1/sc2nc3ccccc3n2c1=O	10µM*	-17%[46.1 µM]	7.9µM*	6%	-2	0%[38.3 µM]
COC(=O)c1cc2occc2n1Cc1nc(-c2cccc(Cl)c2)oc1C	4%	-4%	-9%	-4%	·	20%
CCn1c(SCC(=O)N2CCN(c3cccc(Cl)c3)CC2)nc2ccccc2c1=O	28µM*	?	-18%	-1%	14	16%
Cc1cc(C(=O)COC(=O)C2=COCCO2)c(C)n1-c1ccc2c(c1)OCO2	16µM*	-23%[46.1 µM]	16µM*	-5%	14	5%[38.3 µM]
COc1ccccc1-c1cn(C(C)(C)C)nc1C	1%	-2%	·	·	·	0%
COc1ccc(CNC(=O)CCSc2nc(-c3ccc4c(c3)OCO4)cc(C(F)(F)F)n2)cc1	?	-29%[46.1 µM]	?	-2%	-7	7%
CC1(C)CC(CCN(Cc2ccccc2)C(=O)c2ccco2)(c2ccccc2)CCO1 (stereo not drawn)	25µM*	?	-12%	-10%	8	8%
COc1cc(NC(=S)NCc2ccco2)cc(OC)c1OC	?	22%	16µM*	-7%	-1	2%
CN(C(=S)Nc1cccnc1)c1ccc(O)cc1	14µM*	6%	-8%	1%	·	9%
SMILES	ALDH1A1 block	NPSR antag	HPGD inh	12-hLO inh	IMPase cell inh	IMPase Li inh
CC(C)CC(C(=O)OCC(=O)c1c(N)n(C)c(=O)n(C)c1=O)N1C(=O)C2CC=CCC2C1=O (stereo not drawn)	3%	2%	·	·	·	-1%
N#CC1=C(N)Oc2c(O)cc3ccccc3c2C1c1ccsc1 (stereo not drawn)	16%	-44%	-2%	-12%	3	6%
O=C(CSc1ccc(Cl)cc1)NC1CCCC1	-4%	-4%[46.1 µM]	10µM*	-7%	5	1%[38.3 µM]
O=S(=O)(Nc1ccc(Cl)cc1)c1ccc(NS(=O)(=O)c2ccc3c(c2)OCCO3)cc1	·	·	·	·	1	·
CCCc1c(C(=O)Nc2ccc(F)cc2C)cnn1-c1ccccc1	?	48%	·	·	·	·
Cc1c(C(N)=O)sc(N)c1C(=O)OC(C)C	-5%	23%[46.1 µM]	-22%	-3%	-4	-4%[38.3 µM]
Cc1sc2ccc3sccc3c2[n+]1C	-98%	-13%	·	·	·	24%
CCOC(=O)c1c(NC(=O)C2CC2)sc(C)c1CC	22µM*	-15%	?	-1%	·	2%
O=C(NC(=S)Nc1ccccc1N1CCCC1)c1ccc(-c2cccc([N+](=O)[O-])c2)o1	22µM*	?	25µM*	?	-1	4%[38.3 µM]
O=C(CCc1nc(-c2ccccc2)c(-c2ccccc2)o1)OCc1ccc(Br)cc1	?	-25%[46.1 µM]	?	-5%	-2	31%[38.3 µM]
COc1ccc(-n2c(Cc3cccn3C)nnc2SCC(=O)Nc2ccccc2)cc1	14µM*	-27%[46.1 µM]	-14%	-9%	2	34%[38.3 µM]
Cc1cc(NC(=S)Nc2ccccc2)ccc1Br	-1%	-1%[46.1 µM]	-4%	-8%	-15	-5%[38.3 µM]
Cn1c(-c2ccc(Br)cc2)cnc1NCc1cccnc1	10µM*	-5%[46.1 µM]	-8%	-5%	10	12%[38.3 µM]
Cc1ccc(CNC(=O)CCNS(=O)(=O)c2ccc(C)cc2)cc1	14µM*	-17%[46.1 µM]	-7%	2%	4	3%[38.3 µM]
COC(=O)CN1C(=O)S/C(=C/c2cc(C)n(C)c2C)C1=O	14µM*	-18%[46.1 µM]	-1%	-11%	13	-9%[38.3 µM]
O=C(NNC(=S)Nc1ccc(Br)cc1)c1ccc(N2CCOCC2)c([N+](=O)[O-])c1	0.89µM*	5%	35µM*	-8%	-5	1%
CCc1nnc2c(Nc3cc(OC)c(Cl)cc3OC)nc3ccccc3n12	·	·	·	·	-5	·
CC(C)Cn1c2c(c(O)c(C(=O)Nc3ncccc3O)c1=O)CCCC2	7.9µM*	-19%[46.1 µM]	-8%	1%	1	-7%[38.3 µM]
Cc1ccc(N2NC(=O)/C(=C/c3ccc(-c4ccc(Cl)c(C(=O)O)c4)o3)C2=O)cc1	8.9µM*	-5%	·	·	·	9%
